Laboratory results from the supplement of paper PMC6555819.

Key:
Test in all cases: PBM binding z-score (relative to random genomic background probes); higher = stronger binding; sequences stand for … in GC…GCGATTGACAGCGTAGAATGAAGG
[1] = test system: FXR:RXRa (NR concentration 270 nM, RXRa partner concentration 90 nM)
Summary of the method: (§1)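 Regression normalization was applied to scanned fluorescence from custom Agilent 4×180K protein-binding microarrays. Before scanning, arrays were incubated 1 h with ligand-free nuclear receptor dimers, and binding was detected with antibodies against each partner (one per run). Binding z-scores use the random background probes as reference.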

[2] = test system: LXRa:RXRa (NR concentration 270 nM, RXRa partner concentration 90 nM)
Summary of the method: as §1

[3] = test system: LXRa homodimer (NR concentration 270 nM)
Summary of the method: as §1

[4] = test system: LXRb:RXRa (NR concentration 270 nM, RXRa partner concentration 90 nM)
Summary of the method: as §1

[5] = test system: LXRb homodimer (NR concentration 270 nM)
Summary of the method: as §1

[6] = test system: PPARa:RXRa (NR concentration 270 nM, RXRa partner concentration 90 nM)
Summary of the method: as §1

[7] = test system: PPARg:RXRa (NR concentration 180 nM, RXRa partner concentration 90 nM)
Summary of the method: as §1

[8] = test system: PPARg:RXRa 270nM:90nM, anti-RXR (NR concentration 270 nM, RXRa partner concentration 90 nM)
Summary of the method: as §1

[9] = test system: PPARg:RXRa 30nM:10nM, anti-RXR (NR concentration 30 nM, RXRa partner concentration 10 nM)
Summary of the method: as §1

[10] = test system: PPARg:RXRa 90nM:30nM, anti-RXR (NR concentration 90 nM, RXRa partner concentration 30 nM)
Summary of the method: as §1

[11] = test system: PPARg:RXRa DBDmut IVT, anti-RXR (DBD mutation: RXRa K156A/R161A, NR concentration 270 nM, RXRa partner concentration 90 nM)
Summary of the method: as §1

[12] = test system: PPARg:RXRa IVT, anti-PPARg (NR concentration 270 nM, RXRa partner concentration 90 nM)
Summary of the method: as §1

[13] = test system: PPARg DBDmut:RXRa IVT, anti-PPARg (DBD mutation: PPARg1 K132A/R137A, NR concentration 270 nM, RXRa partner concentration 90 nM)
Summary of the method: as §1

[14] = test system: PPARg DBDmut IVT, anti-PPARg (DBD mutation: PPARg1 K132A/R137A, NR concentration 270 nM)
Summary of the method: as §1

[15] = test system: PPARg homodimer (NR concentration 180 nM)
Summary of the method: as §1

[16] = test system: PXR:RXRa (NR concentration 270 nM, RXRa partner concentration 90 nM)
Summary of the method: as §1

[17] = test system: PXR homodimer (NR concentration 270 nM)
Summary of the method: as §1

[18] = test system: RARa:RXR (NR concentration 270 nM, RXRa partner concentration 90 nM)
Summary of the method: as §1

[19] = test system: RARa homodimer (NR concentration 270 nM)
Summary of the method: as §1

[20] = test system: RARb:RXRa (NR concentration 270 nM, RXRa partner concentration 90 nM)
Summary of the method: as §1

Sequence	PBM binding z-score [1]	PBM binding z-score [2]	PBM binding z-score [3]	PBM binding z-score [4]	PBM binding z-score [5]	PBM binding z-score [6]	PBM binding z-score [7]	PBM binding z-score [8]	PBM binding z-score [9]	PBM binding z-score [10]	PBM binding z-score [11]	PBM binding z-score [12]	PBM binding z-score [13]	PBM binding z-score [14]	PBM binding z-score [15]	PBM binding z-score [16]	PBM binding z-score [17]	PBM binding z-score [18]	PBM binding z-score [19]	PBM binding z-score [20]
TCTAGCAGGCCAGAGGGTCACTCATGAGGTACGG	0.745	0.822	-0.462	0.852	-1.1	2.2	1.64	2.87	2.19	2.63	0.668	1.02	-0.735	-1.14	0.486	1.64	-0.579	2.5	-0.79	2.24
CCTCTTAGTTGACCATAAGGGCAACCGAAGCTCG	0.875	0.419	0.345	0.647	0.541	0.868	0.219	0.342	-0.34	0.305	0.417	0.373	0.452	-0.136	1.43	0.861	0.453	1.04	0.928	1.7
TAGCCTAGGTCATCCAGGGGCCAGTATAGAAAGC	4.4	3.37	0.176	2.82	0.318	3.66	2.57	2.47	0.738	1.52	1.23	2.73	0.724	-0.3	1.93	2.6	-0.246	3.55	0.127	3.98
ACTATTAGTTGACTTAGGGCAACCGCTACGACGC	0.0697	0.317	-0.0272	-0.056	0.492	-0.0454	0.482	-0.131	0.1	-0.0911	-0.144	0.703	0.862	0.674	0.236	0.0683	-0.0423	0.605	0.391	0.745
AGTCAAAGTTCAGTACGAGGTAACGTAAAGCACG	3.32	3.34	1.28	1.83	0.584	2.76	3.76	4.15	1.8	2.93	-0.11	1.83	0.68	0.981	1.69	3.02	1.72	2.35	1.06	4.11
TAGCCTAGGTCATGCGTGCCAGTATAGTGTCGGC	4.03	3.31	0.471	1.75	-0.0531	3.69	2.33	2.39	0.347	1.23	1.88	3.12	0.14	0.765	1.62	1.51	-0.776	2.65	-0.307	3.77
CCTATTACTTGACCATAAGGGCAACCGAAGCTCG	1.19	0.716	0.834	1.06	1.31	0.711	0.8	0.339	0.281	0.247	0.621	0.836	0.25	1.09	1.41	0.749	1.2	1.05	2.03	1.61
AGTTACGGGTCAACGAGGTTATAGCACGCGTATA	6.05	5.15	0.781	4.47	0.793	5.63	5.57	5.55	2.17	4.38	2.76	3.97	0.585	1.05	1.48	5.12	2.21	4.6	0.766	4.16
GCCGACAGGTGAAACGCAGGTAACTCAGGGTGGC	-0.479	0.0317	-0.662	-0.204	-1.11	0.797	0.421	-0.333	-0.664	-0.468	0.757	0.528	-0.976	-1.57	-0.704	-0.343	-0.71	0.331	-1.11	0.705
